Laboratory results published in PubChem BioAssay (Tox21).
Inconclusive results are not listed. Where a call stands in place of a potency, no number is given. Active and inactive are the calls of the source. Calls follow the shape of the dose curve; as a rule, active = well fitted activation curve with a large enough effect in the repeat runs; inconclusive = weak or mixed curves; inactive = no such curve, though single readings can be large or run the other way.

Target: Aryl hydrocarbon receptor (Homo sapiens) (UniProt P35869)
Sequence (P35869 whole entry, looked up): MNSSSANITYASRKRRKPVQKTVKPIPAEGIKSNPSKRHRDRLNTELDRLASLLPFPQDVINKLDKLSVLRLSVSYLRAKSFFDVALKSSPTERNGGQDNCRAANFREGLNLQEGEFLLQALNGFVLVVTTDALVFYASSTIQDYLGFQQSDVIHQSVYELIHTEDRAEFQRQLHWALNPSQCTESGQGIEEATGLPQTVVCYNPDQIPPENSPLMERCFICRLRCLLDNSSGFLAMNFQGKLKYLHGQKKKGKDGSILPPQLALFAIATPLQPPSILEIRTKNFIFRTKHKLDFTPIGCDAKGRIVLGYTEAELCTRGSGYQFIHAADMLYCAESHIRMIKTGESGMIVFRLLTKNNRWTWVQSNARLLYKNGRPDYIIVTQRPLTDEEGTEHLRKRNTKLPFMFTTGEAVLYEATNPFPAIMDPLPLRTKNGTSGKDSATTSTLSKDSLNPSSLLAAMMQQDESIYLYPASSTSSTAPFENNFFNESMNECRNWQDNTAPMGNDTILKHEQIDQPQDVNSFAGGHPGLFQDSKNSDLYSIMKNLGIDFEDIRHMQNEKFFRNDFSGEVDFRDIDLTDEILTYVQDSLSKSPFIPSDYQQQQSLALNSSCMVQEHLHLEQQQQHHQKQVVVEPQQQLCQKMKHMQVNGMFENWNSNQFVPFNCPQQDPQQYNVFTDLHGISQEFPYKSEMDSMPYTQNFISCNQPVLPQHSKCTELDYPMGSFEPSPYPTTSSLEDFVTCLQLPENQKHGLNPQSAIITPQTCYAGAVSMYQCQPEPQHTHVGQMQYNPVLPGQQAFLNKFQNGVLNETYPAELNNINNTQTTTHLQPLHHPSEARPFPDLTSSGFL
Assay: qHTS assay to identify small molecule that activate the aryl hydrocarbon receptor (AhR) signaling pathway (AID 743085); also: nearly all actives have a fitted effect of over 15% in size;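 as to activation: HG2L7.5c1 human HepG2 liver cells with stably integrated DRE-driven firefly reporter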
Settings: HepG2 AhR-luc (HG2L7.5c1), luciferase, 24 h; series mostly up to 70.3 µM
Description: U.S. Tox21 Program National Center for Advancing Translational Sciences [NCATS] NIH Chemical Genomics Center [NCGC] U.S. Environmental Protection Agency [EPA] National Institutes of Environmental Health Sciences [NIEHS] National Toxicology Program [NTP] U.S. Food and Drug Administration [FDA] Tox21 Assay overview: The Aryl hydrocarbon Receptor (AhR), a member of the family of basic helix-loop-helix transcription factors, is crucial to adaptive responses to environmental changes. AhR mediates cellular responses to environmental pollutants such as aromatic hydrocarbons through induction of phase I and II enzymes but also interacts with other nuclear receptor signaling pathways. A cell based HepG2-AhR-luc assay (HG2L7.5c1 cell line, developed by Dr. Michael S. Denison, University of California at Davis, was used to assess the activation of AhR. HepG2 (human hepatocellular carcinoma) cells were stably transfected with an Ah receptor-responsive firefly luciferase reporter gene plasmid containing 20 dioxin responsive elements and luciferase reporter gene. Increased luciferase activity can be used to identify the compounds that induce AhR activation.
Tox21 Assay Protocol Summary: 4000 cells in 5 uL/well were dispensed into white wall/solid bottom 1536-well plates using a Multidrop Combi (Thermo Fisher Scientific Inc., Waltham, MA) dispenser. After the assay plates were incubated at 37C for 5 h, 23 nL of compound or DMSO vehicle was transferred to the assay plates by a pintool station (Kalypsys, San Diego, CA). The plates were incubated at 37C for 24 hr. After 1 ul/well of CellTiter-Fluor reagent (Promega, Madison, WI) was added into the assay plates using a Flying Reagent Dispenser (FRD) (Aurora Discovery, CA), the assay plates were incubated at 37C for 30 min. The fluorescence intensity in the plates was measured using a ViewLux plate reader (PerkinElmer, Shelton, CT), followed by the addition of 4 uL of ONE-Glo Luciferase Assay reagent (Promega) using an FRD (Aurora Discovery). After the assay plates were incubated at room temperature for 30 min, luminescence intensity was measured using a ViewLux plate reader (Perkin Elmer).
Potency is read from the fitted curve at half-maximal effect.

**Q.** How did the Potency turn out when `CC1(C)C(\C=C/C=C\C=C/C=C2/N(CCCCS(=O)(=O)O)c3ccc4ccccc4c3C2(C)C)=[N+](CCCCS(=O)(=O)[O-])c2ccc3ccccc3c21` was run?
**A.** Its Potency is “inactive”.

**Q.** For `N[C@@H](C(=O)N[C@@H]1C(=O)N2C(C(=O)O)=C(CSc3cn[nH]n3)CS[C@H]12)c1ccc(O)cc1`, which Potency is on record?
**A.** Its Potency is “inactive”.

**Q.** How did the Potency turn out when `CCCCCCCCCCCCCCCCCCOP(=O)([O-])OC1CC[N+](C)(C)CC1` was run?
**A.** The Potency was “inactive”.

**Q.** `CCSc1ccc2c(c1)N(CCCN1CCN(C)CC1)c1ccccc1S2` was tested. Which Potency did it give?
**A.** Its Potency is “inactive”.

**Q.** With `CCCCC(O)c1ccccc1` (stereo not given) as the molecule, how does the Potency read?
**A.** Its Potency is “inactive”.

**Q.** `COC(=O)C1=C(C#N)NC(C)=C(C(=O)OC(C)C)C1c1cccc([N+](=O)[O-])c1` (stereo not given) was tested. Which Potency did it give?
**A.** The Potency was “inactive”.

**Q.** For `O=C(O)CN(CC(=O)O)CC1=CC2C(=CC1=O)Oc1cc(O)c(CN(CC(=O)O)CC(=O)O)cc1C21OC(=O)c2ccccc21` (stereo not given), which Potency is on record?
**A.** The Potency was “inactive”.

**Q.** How did the Potency turn out when `O=c1oc2cc(O)ccc2s1` was run?
**A.** The Potency was “inactive”.

**Q.** `CCCCCCCCCCCCCCCCCC(=O)OCC(C)O` (stereo not given) was tested. Which Potency did it give?
**A.** Its Potency is “inactive”.

**Q.** How did the Potency turn out when `NC(=O)c1ccc[n+]([C@@H]2O[C@H](COP(=O)([O-])OP(=O)(O)OC[C@H]3O[C@@H](n4cnc5c(N)ncnc54)[C@H](O)[C@@H]3O)[C@@H](O)[C@H]2O)c1` was run?
**A.** Its Potency is “inactive”.

**Q.** How did the Potency turn out when `CCN(CC)CCOCCOC(=O)C(CC)(CC)c1ccccc1` was run?
**A.** The Potency was “inactive”.

**Q.** For `NCCCC[C@H](NC(=O)[C@@H]1CCCN1C(=O)[C@@H]1CSSC[C@H](N)C(=O)N[C@@H](Cc2ccccc2)C(=O)N[C@@H](Cc2ccccc2)C(=O)N[C@@H](CCC(N)=O)C(=O)N[C@@H](CC(N)=O)C(=O)N1)C(=O)NCC(N)=O`, which Potency is on record?
**A.** The Potency was “inactive”.

**Q.** `CNC[C@@H]1CC[C@@H](N)[C@@H](O[C@H]2[C@H](O)[C@@H](O[C@H]3OC[C@](C)(O)[C@H](NC)[C@H]3O)[C@H](N)C[C@@H]2N)O1` was tested. Which Potency did it give?
**A.** The Potency was “inactive”.

**Q.** `CCOC(=O)[C@H](CCc1ccccc1)N[C@@H](C)C(=O)N1CC2(C[C@H]1C(=O)O)SCCS2` was tested. Which Potency did it give?
**A.** The Potency was “inactive”.

**Q.** For `O=C(O)[C@H]1/C(=C/CO)O[C@@H]2CC(=O)N21`, which Potency is on record?
**A.** The Potency was “inactive”.

**Q.** With `COc1ccc(CCNCC(O)COc2cccc(C)c2)cc1OC` (stereo not given) as the molecule, how does the Potency read?
**A.** Its Potency is “inactive”.

**Q.** For `CC(C)CN(C[C@@H](O)[C@H](Cc1ccccc1)NC(=O)O[C@H]1CO[C@H]2OCC[C@H]21)S(=O)(=O)c1ccc(N)cc1`, which Potency is on record?
**A.** Its Potency is “inactive”.

**Q.** `Nc1ncnc2c1ncn2[C@@H]1O[C@H](COP(=O)(O)OP(=O)(O)OP(=O)(O)O)[C@@H](O)[C@H]1O` was tested. Which Potency did it give?
**A.** Its Potency is “inactive”.

**Q.** `CO/N=C(\C(=O)N[C@@H]1C(=O)N2C(C(=O)O)=C(CSc3nnnn3C)CS[C@H]12)c1csc(N)n1` was tested. Which Potency did it give?
**A.** The Potency was “inactive”.

**Q.** `CCCCCCCCCCCCCCCCCCCCCCO` was tested. Which Potency did it give?
**A.** The Potency was “inactive”.

**Q.** Which Potency does the source give for `CCCCCCOc1ccc(C(=N)N(CCCC)CCCC)c2ccccc12` here?
**A.** The Potency was “inactive”.

**Q.** For `CN1c2cc(O)c(N=NC(N)=O)cc2CC1S(=O)(=O)O` (stereo not given), which Potency is on record?
**A.** Its Potency is “inactive”.

**Q.** With `NC(=O)OCC(O)COc1ccc(Cl)cc1` (stereo not given) as the molecule, how does the Potency read?
**A.** The Potency was “inactive”.

**Q.** With `C[C@H](/C=C/[C@H](C)C(C)(C)O)[C@H]1CC[C@H]2/C(=C/C=C3C[C@@H](O)C[C@H](O)C3)CCC[C@]12C` as the molecule, how does the Potency read?
**A.** Its Potency is “inactive”.

**Q.** For `[O]=[Bi][O]C(=O)[O][Bi]=[O]`, which Potency is on record?
**A.** The Potency was “inactive”.

**Q.** How did the Potency turn out when `CCN(CC)CCCC(C)Nc1cc(/C=C/c2ccccc2Cl)nc2cc(Cl)ccc12` (stereo not given) was run?
**A.** The Potency was 26.6 µM (active).

**Q.** With `CC(C)[C@@H](C)/C=C/[C@@H](C)[C@H]1CC[C@H]2/C(=C/C=C3\C[C@@H](O)CC[C@@H]3C)CCC[C@]12C` as the molecule, how does the Potency read?
**A.** Its Potency is “inactive”.

**Q.** With `CCC(C)[C@H]1O[C@]2(C=C[C@@H]1C)C[C@@H]1C[C@@H](C/C=C(\C)[C@@H](O[C@H]3C[C@H](OC)[C@@H](O[C@H]4C[C@H](OC)[C@H](NC(C)=O)[C@H](C)O4)[C@H](C)O3)[C@@H](C)/C=C/C=C3\CO[C@@H]4[C@H](O)C(C)=C[C@@H](C(=O)O1)[C@]34O)O2` (stereo not given in full) as the molecule, how does the Potency read?
**A.** The Potency was “inactive”.

**Q.** `CCCCCCCCCCCCCCCC(=O)O[C@@H]1CC(C)=C(/C=C/C(C)=C/C=C/C(C)=C/C=C/C=C(C)/C=C/C=C(C)/C=C/C2=C(C)C[C@@H](OC(=O)CCCCCCCCCCCCCCC)CC2(C)C)C(C)(C)C1` was tested. Which Potency did it give?
**A.** The Potency was “inactive”.

**Q.** With `CC(CN(C)C)CN1c2ccccc2S(=O)(=O)c2ccccc21` (stereo not given) as the molecule, how does the Potency read?
**A.** Its Potency is “inactive”.

**Q.** `CCCCCCC(=O)O[C@H]1CC[C@H]2[C@@H]3CCc4cc(O)ccc4[C@H]3CC[C@]12C` was tested. Which Potency did it give?
**A.** Its Potency is “inactive”.

**Q.** `CCNC(=O)[C@@H]1CCCN1C(=O)[C@H](CCCN=C(N)N)NC(=O)[C@H](CC(C)C)NC(=O)[C@@H](CC(C)C)NC(=O)[C@H](Cc1ccc(O)cc1)NC(=O)[C@H](CO)NC(=O)[C@H](Cc1c[nH]c2ccccc12)NC(=O)[C@H](Cc1cnc[nH]1)NC(=O)[C@@H]1CCC(=O)N1` was tested. Which Potency did it give?
**A.** Its Potency is “inactive”.

**Q.** How did the Potency turn out when `NC[C@@H]1O[C@H](O[C@H]2[C@@H](O)[C@H](O[C@@H]3[C@@H](O)[C@H](N)C[C@H](N)[C@H]3O[C@H]3O[C@H](CO)[C@@H](O)[C@H](O)[C@H]3N)O[C@@H]2CO)[C@H](N)[C@@H](O)[C@@H]1O` was run?
**A.** Its Potency is “inactive”.

**Q.** Which Potency does the source give for `C[C@H]1C[C@H]2[C@@H]3CCC4=CC(=O)C=C[C@]4(C)[C@@]3(F)[C@@H](O)C[C@]2(C)[C@@]1(O)C(=O)CCl` here?
**A.** Its Potency is 6.68 µM (active).

**Q.** Which Potency does the source give for `CC1(C)S[C@@H]2[C@H](NC(=O)C(N)c3ccccc3)C(=O)N2[C@H]1C(=O)OC1OC(=O)c2ccccc21` (stereo not given in full) here?
**A.** The Potency was “inactive”.

**Q.** For `CCC(CN)CC(C)CCNCC(O)CNCC(C)CC(CC)CN` (stereo not given), which Potency is on record?
**A.** The Potency was “inactive”.

**Q.** For `CCOC(=O)CCC(=O)O[C@H]1[C@H](O[C@@H]2[C@@H](C)[C@H](O[C@H]3C[C@@](C)(OC)[C@@H](O)[C@H](C)O3)[C@@H](C)C(=O)O[C@H](CC)[C@@](C)(O)[C@H](O)[C@@H](C)C(=O)[C@H](C)C[C@@]2(C)O)O[C@H](C)C[C@@H]1N(C)C`, which Potency is on record?
**A.** The Potency was “inactive”.

**Q.** `CN1CC(O)c2cc(N=NC(N)=O)c(O)cc21` (stereo not given) was tested. Which Potency did it give?
**A.** The Potency was “inactive”.

**Q.** With `CC1(C)C2CC[C@]3(C)[C@H](C(=O)C=C4[C@@H]5C[C@@](C)(C(=O)O)CC[C@]5(C)CC[C@]43C)[C@@]2(C)CC[C@@H]1O[C@H]1O[C@H](C(=O)O)[C@@H](O)[C@H](O)[C@H]1O[C@@H]1O[C@H](C(=O)O)[C@@H](O)[C@H](O)[C@H]1O` (stereo not given in full) as the molecule, how does the Potency read?
**A.** The Potency was “inactive”.

**Q.** For `CCOC(=O)[C@H](CS)NCCN[C@@H](CS)C(=O)OCC`, which Potency is on record?
**A.** The Potency was “inactive”.
